Experimental data as given in paper PMC4336329 (PLoS ONE, 2015).
Hit rate of the full screen: of about 310,000 compounds, about 14,000 (4.5%) showed an effect of 50% or more. Effects have a minus sign here. The list comes from a sample in which strong results are over-represented; it also holds similar structures and randomly drawn compounds.
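Also: peak tail current of the secondary pulse compared with the same well before compound.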

What follows are compounds tested against human ether-à-go-go-related gene (hERG) potassium channel (human, UniProt Q12809) (assay: primary screen, population patch clamp on CHO cells stably expressing hERG; higher = less effect of the substance).
Chain of human ether-à-go-go-related gene (hERG) potassium channel (Q12809 whole entry, looked up): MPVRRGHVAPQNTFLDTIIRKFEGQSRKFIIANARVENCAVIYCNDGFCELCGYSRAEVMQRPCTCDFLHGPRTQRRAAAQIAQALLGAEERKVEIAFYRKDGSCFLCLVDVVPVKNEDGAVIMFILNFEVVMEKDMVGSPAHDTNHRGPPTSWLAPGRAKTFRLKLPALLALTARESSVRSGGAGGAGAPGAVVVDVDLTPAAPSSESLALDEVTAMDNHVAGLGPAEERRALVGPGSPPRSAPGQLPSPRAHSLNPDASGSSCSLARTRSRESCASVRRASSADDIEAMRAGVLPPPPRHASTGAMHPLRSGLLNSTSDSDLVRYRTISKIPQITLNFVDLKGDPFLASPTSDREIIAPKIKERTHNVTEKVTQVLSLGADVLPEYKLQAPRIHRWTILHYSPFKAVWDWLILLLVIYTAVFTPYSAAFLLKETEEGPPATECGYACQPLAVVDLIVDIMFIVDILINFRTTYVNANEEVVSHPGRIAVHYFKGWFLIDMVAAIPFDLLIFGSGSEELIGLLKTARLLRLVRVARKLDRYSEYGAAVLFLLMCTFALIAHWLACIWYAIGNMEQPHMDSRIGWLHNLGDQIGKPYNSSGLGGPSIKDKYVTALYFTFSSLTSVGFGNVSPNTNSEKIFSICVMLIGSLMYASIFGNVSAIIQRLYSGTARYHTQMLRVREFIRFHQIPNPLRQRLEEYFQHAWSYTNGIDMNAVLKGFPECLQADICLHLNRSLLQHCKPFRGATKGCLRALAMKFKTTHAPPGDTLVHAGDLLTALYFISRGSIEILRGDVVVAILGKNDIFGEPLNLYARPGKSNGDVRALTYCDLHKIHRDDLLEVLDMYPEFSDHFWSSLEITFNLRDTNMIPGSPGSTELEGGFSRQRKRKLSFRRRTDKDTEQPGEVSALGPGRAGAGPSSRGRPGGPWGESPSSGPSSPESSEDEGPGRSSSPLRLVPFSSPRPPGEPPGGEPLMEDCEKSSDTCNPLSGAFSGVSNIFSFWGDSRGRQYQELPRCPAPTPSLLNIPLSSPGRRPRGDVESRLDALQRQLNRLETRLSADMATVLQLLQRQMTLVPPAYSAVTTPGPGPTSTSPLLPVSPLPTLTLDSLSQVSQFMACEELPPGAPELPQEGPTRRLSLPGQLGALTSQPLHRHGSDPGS
For `CCC1=Nc2cc(C(=O)NCCN3CCCC3)ccc2Sc2ccc(C)cc21`, the “hERG current change (%, negative = inhibition) at 10uM” value was -29%. `Cc1ccc(S(=O)(=O)N(C)C)cc1NC(=O)COC(=O)c1ccc2c(c1)NC(=O)CS2` was tested, and the “hERG current change (%, negative = inhibition) at 10uM” value was -32.5%. In the case of `CCn1c(SCC(=O)Nc2ccccc2C(=O)OC)nnc1-c1cccc(C)c1`, the “hERG current change (%, negative = inhibition) at 10uM” value was -36.2%. For `CCN(CC(=O)NCc1cccs1)CC(=O)Nc1c(Cl)ccc(C)c1Cl`, the “hERG current change (%, negative = inhibition) at 10uM” value was -16.8%. `C[C@@H]1C(=O)O[C@H]2[C@H]1CC[C@@]1(C)C(=O)C=C[C@@](C)(O)[C@H]21` was tested, and the “hERG current change (%, negative = inhibition) at 10uM” value was 15.6%. In the case of `COc1cccc(-c2cc(C(F)(F)F)n3nc(C(=O)N4CCCCC4c4cccnc4)cc3n2)c1` (centres unmarked), the “hERG current change (%, negative = inhibition) at 10uM” value was -23.1%. For `O=C1COc2ccc(C(=O)COC(=O)Cc3ccc(F)cc3)cc2N1`, the “hERG current change (%, negative = inhibition) at 10uM” value was -23.8%. With `CN(CC1CCCN(CCc2ccc(F)cc2)C1)C(=O)CCC(N)=O` (centres unmarked) the “hERG current change (%, negative = inhibition) at 10uM” value was -23.9%. `Cc1nn(C)cc1CN1CCCC(C(=O)c2ccc(-c3ccccc3)c(F)c2)C1` (centres unmarked) was tested, and the “hERG current change (%, negative = inhibition) at 10uM” value was -15.3%. `O=C(NCCCNC(=O)c1ccc(-c2cccc(Cl)c2)o1)c1cnccn1` was tested, and the “hERG current change (%, negative = inhibition) at 10uM” value was -31.8%. `NC(=O)c1ccc(-n2nnnc2SCC(=O)Nc2ccccc2-c2ccccc2)cc1` was tested, and the “hERG current change (%, negative = inhibition) at 10uM” value was -58.1%. `Cc1nc2ccc(S(=O)(=O)N(C)CC(=O)N3CCc4ccccc43)cc2s1` was tested, and the “hERG current change (%, negative = inhibition) at 10uM” value was -42.5%. For `CC(C)(C)n1nnnc1C(c1cccnc1)N1CCN(c2cccc(C(F)(F)F)c2)CC1.Cl` (centres unmarked), the “hERG current change (%, negative = inhibition) at 10uM” value was -53.3%. `COc1ccc(N=C2SCC(c3ccc([N+](=O)[O-])cc3)=NN2CCO)cc1` was tested, and the “hERG current change (%, negative = inhibition) at 10uM” value was -53.1%. In the case of `O=C(CSc1nnc2ccc(-c3ccccn3)nn12)NCCc1ccccc1`, the “hERG current change (%, negative = inhibition) at 10uM” value was -6.49%. `COC(=O)c1ccc(NC(=S)Nc2cccc(C)n2)cc1` was tested, and the “hERG current change (%, negative = inhibition) at 10uM” value was -0.48%. For `COc1cc(C)c(CNc2cccc(C)c2)cc1C`, the “hERG current change (%, negative = inhibition) at 10uM” value was 2.74%. In the case of `CC(=O)c1ccccc1OCc1ccc(S(=O)(=O)Cc2ccccc2)cc1`, the “hERG current change (%, negative = inhibition) at 10uM” value was -26.6%. `COc1cc2c(cc1OC)CN(CC(=O)Nc1ccc(F)cc1)CC2` was tested, and the “hERG current change (%, negative = inhibition) at 10uM” value was -7.62%. With `COc1ccc([C@H]2CC(=O)C=C(/C=C/c3ccc(Cl)cc3)C2)cc1` the “hERG current change (%, negative = inhibition) at 10uM” value was 12.8%. For `Clc1ccccc1CN1CCC(Cc2ccccc2)CC1`, the “hERG current change (%, negative = inhibition) at 10uM” value was -12.1%. `CCCCN(C(=O)c1ccco1)C1CCS(=O)(=O)C1` (centres unmarked) was tested, and the “hERG current change (%, negative = inhibition) at 10uM” value was 0.36%. For `COc1ccc(C(=S)N2CCOCC2)cc1OS(=O)(=O)c1ccc(Br)cc1`, the “hERG current change (%, negative = inhibition) at 10uM” value was -70%. `Cc1ccccc1CC1(CO)CCCN(C(=O)c2ccccc2Cl)C1` (centres unmarked) was tested, and the “hERG current change (%, negative = inhibition) at 10uM” value was -81.5%. In the case of `C=CCc1cc(Cl)ccc1OCCN(C)C.O=C(O)C(=O)O`, the “hERG current change (%, negative = inhibition) at 10uM” value was -42%. For `Cc1ccc(C(=O)N/C(=C\c2ccc(-c3ccccc3[N+](=O)[O-])o2)C(=O)NCCCN(C)C)cc1`, the “hERG current change (%, negative = inhibition) at 10uM” value was -74.5%. With `Cl.O=[N+]([O-])c1ccc(OCC(O)CNC2CCCC2)cc1` (centres unmarked) the “hERG current change (%, negative = inhibition) at 10uM” value was -76.2%. With `Cc1cc(NC(=O)CSc2cc(Cl)ccc2Cl)n(-c2ccccc2)n1` the “hERG current change (%, negative = inhibition) at 10uM” value was -20.2%. For `Cc1cccn2c(=O)c(/C=C(\C#N)C(=O)NCc3ccccc3)c(N3CCC(C(N)=O)CC3)nc12`, the “hERG current change (%, negative = inhibition) at 10uM” value was -29.1%. For `O=C(O)c1cccc(N2C(=O)c3ccc(Oc4ccc(Cl)cc4)cc3C2=O)c1`, the “hERG current change (%, negative = inhibition) at 10uM” value was 12.8%. With `CCOc1cc(CNCCO)cc(Br)c1OCc1ccccc1Cl.Cl` the “hERG current change (%, negative = inhibition) at 10uM” value was 12.5%. `CCC1=C(OC(=O)N(CC)CC)N2C(=O)OC(=NCC(=O)OC)[C@]2(C)[C@H]2C1=CC[C@H]1C(=O)NC(=O)[C@H]12` was tested, and the “hERG current change (%, negative = inhibition) at 10uM” value was -15.5%. With `COc1cc(CNCCc2ccccc2)ccc1OCc1ccc(Cl)nc1.Cl` the “hERG current change (%, negative = inhibition) at 10uM” value was -39.5%. With `CC(NC(=O)C12CC3CC(C1)CC(n1cncn1)(C3)C2)C12CC3CC(CC(C3)C1)C2` (centres unmarked) the “hERG current change (%, negative = inhibition) at 10uM” value was -61.9%. With `CC1CC(C)CN(CCCNC(=O)C2CCCN(S(=O)(=O)N3CC(C)CC(C)C3)C2)C1` (centres unmarked) the “hERG current change (%, negative = inhibition) at 10uM” value was -61%. In the case of `Cc1[nH][nH]c(=O)c1C(c1ccc(O)c([N+](=O)[O-])c1)c1c(C)[nH][nH]c1=O`, the “hERG current change (%, negative = inhibition) at 10uM” value was 18.8%. For `O=C(CCC(=O)c1ccc(Oc2ccccc2)cc1)Nc1ccc(Cl)cc1Cl`, the “hERG current change (%, negative = inhibition) at 10uM” value was 5.46%. `CCOc1ccc(C(=O)Nc2ccc3nc(N4CCN(CC)CC4)cc(C)c3c2)cc1` was tested, and the “hERG current change (%, negative = inhibition) at 10uM” value was -23%. `CC(NC(=O)C[n+]1cccc(Br)c1)c1ccccc1.[Cl-]` (centres unmarked) was tested, and the “hERG current change (%, negative = inhibition) at 10uM” value was 17.6%. `COc1cc(OC)cc(C(=O)N2CCN(C(=O)c3ccc(OC)c(OC)c3)CC2)c1` was tested, and the “hERG current change (%, negative = inhibition) at 10uM” value was -14%. In the case of `Cc1ccc(C(=O)NCc2cccnc2)cc1S(=O)(=O)N1CCCCCC1`, the “hERG current change (%, negative = inhibition) at 10uM” value was -65.7%. For `O=C(NCc1ccccc1)c1cc(-c2ccncc2)nc2ccccc12`, the “hERG current change (%, negative = inhibition) at 10uM” value was -34%. For `C#CCOCCOCCOCCNc1nc(N2CCN(C(=O)Cn3cc(CC(C)O)nn3)CC2)nc(N2CCN(C(=O)Cn3cc(CC(C)O)nn3)CC2)n1` (centres unmarked), the “hERG current change (%, negative = inhibition) at 10uM” value was -7.58%. In the case of `COC(=O)C1CN(C(=O)COc2cc(C)c(Cl)c(C)c2)c2ccccc2O1` (centres unmarked), the “hERG current change (%, negative = inhibition) at 10uM” value was 18.9%. For `COc1ccc(N2CCN(C(c3cc(OC)ccc3OC)c3nnnn3CC3CCCO3)CC2)cc1.Cl` (centres unmarked), the “hERG current change (%, negative = inhibition) at 10uM” value was -9.64%. With `Cl.Nn1cnnc1N/N=C/c1ccc(Cl)c([N+](=O)[O-])c1` the “hERG current change (%, negative = inhibition) at 10uM” value was -26.6%. For `CC(C)(C)NCC(O)COCc1ccc(Cl)cc1.Cl` (centres unmarked), the “hERG current change (%, negative = inhibition) at 10uM” value was -24.6%.
